Laboratory results published in ChEMBL document CHEMBL1157539, “Thousands of chemical starting points for antimalarial lead identification” (Nature, 2010).

system: Plasmodium falciparum; experiment: GSK_TCMDC: Inhibition of Plasmodium falciparum 3D7 in whole red blood cells, using parasite LDH activity as an index of growth. Test compounds present at 2uM; assay type: functional

| SMILES | Inhibition [%] |
| --- | --- |
| Cc1ccc(C)c(Cn2ccc3nc(Cl)nc(Cl)c32)c1 | 95 |
| COc1cc2nc(N(C)C)nc(Nc3ccc(OCc4ccccc4)cc3)c2cc1OC | 100 |
| Nc1nc(N)c2cc(CNc3ccc(Cl)c(Cl)c3)ccc2n1 | 93 |
| O=C(NCCCCN1CC=C(c2ccc3c(c2OCC2CC2)CCCC3)CC1)c1ccc(-c2ccc(C(F)(F)F)cc2)cc1 | 93 |
| C=C[C@]1(C)C[C@@H](OC(=O)CSC2CN3CCC2C3)[C@@]2(C)C3C(=O)CC[C@@]3(CC[C@H]2C)[C@@H](C)[C@@H]1O.Cl (some centres undefined) | 91 |
| CCN(CC)CCNC(=O)c1ccc(NC(=O)c2cc3c(C)nn(-c4ccc(Cl)cc4)c3s2)cc1.Cl | 95 |
| CC1CCN(Cc2c(O)ccc3c(O)c(-c4nc5ccccc5s4)c(=N)oc23)CC1 | 98 |
| C#CCOc1ccc2ccccc2c1CNCCCCCCNCc1c(OCC#C)ccc2ccccc12.CS(=O)(=O)O | 100 |
| CC(C)(CNC(=O)[C@H]1CCCN1)c1nc(-c2ccc(Cl)c(O)c2)c(-c2ccncc2)[nH]1.Cl | 86 |
| Cc1cc(N2CCN(C(=O)OC(C)(C)C)CC2)ccc1N | 92 |
| COc1ccc(-c2cnc3[nH]cc(-c4ccc(C(=O)O)c(C)c4)c3c2)cn1.O=C(O)C(F)(F)F | 99 |
| CS(=O)(=O)Cc1ccc(Nc2ncc(Cl)c(Nc3cccnc3C(N)=O)n2)cc1.Cl | 97 |
| COc1ccc(NC(=O)Nc2cccc(-c3ccc(-c4nc5cccc(C)c5[nH]4)s3)c2)cc1 | 100 |
| CC(C)(C)c1ccc2oc(=O)n(C3CCN(C(=O)c4ccc([N+](=O)[O-])o4)CC3)c2c1 | 94 |
| COc1ccccc1N1CCN(CCCCNC(=O)c2ccc(NC(=O)c3cc(Cl)cc(Cl)c3)cc2)CC1 | 100 |
| CCCN1CCN(c2ccc(NS(=O)(=O)c3ccc(C(=O)Nc4ccc(Cl)cc4)cc3)cc2)CC1.O=C(O)C(F)(F)F | 100 |
| CN(C)Cc1cccc(-c2ccc(NC(=O)c3ccc4c(=O)n(CC5CCCO5)cnc4c3)cc2)c1 (centres undefined) | 97 |
| CN1CCN(CCCN(Cc2ccc(-c3ccc(CNC4CCCC4)cc3)cc2)C(=O)CCC2CCCC2)CC1.O=C(O)C(F)(F)F | 98 |
| COc1ccc(CNCc2ccc(-c3cccc(-c4nc5cc(C(F)(F)F)ccc5[nH]4)c3)cc2)cc1.O=C(O)C(F)(F)F | 100 |
| Cn1nc(-c2ccc(NC(=O)Nc3cc(C(F)(F)F)ccc3F)cc2)c2cnc(NCCc3c[nH]cn3)nc21.O=C(O)C(F)(F)F | 99 |

| SMILES | Inhibition [%] |
| --- | --- |
| Cl.Nc1c2c(nc3ccc(NC(=O)CCCCCc4ccccc4)cc13)CCCC2 | 100 |
| COc1cc(NC(=O)c2cccs2)c(OC)cc1NC(=O)Nc1cccc(Cl)c1 | 83 |
| CC(C)(C)Cn1cc(-c2ccc(C(=O)NCCc3ccc(S(C)(=O)=O)cc3)cc2)c(N)n1.CC(C)(C)Cn1ncc(-c2ccc(C(=O)NCCc3ccc(S(C)(=O)=O)cc3)cc2)c1N.O=C(O)C(F)(F)F | 86 |
| Cn1cc(C2CCN(CCCCNC(=O)c3ccc(-c4ccc(C(F)(F)F)cc4)c(CO)c3)CC2)c2ccccc21 | 88 |
| CCCCCCN1CCCN(Cc2ccc(C(=O)Nc3ccc(C(C)C)cc3)cc2)CC1.O=C(O)C(F)(F)F | 93 |
| Cc1cc(=NN=Cc2ccccn2)c2cc(C(F)(F)F)ccc2[nH]1 | 100 |
| Cc1[nH]c(C)c(-c2ccc(-c3ccccc3Cl)nc2)c(=O)c1Br | 97 |
| COc1ccc(CNCc2cccc(-c3cccc(-c4nc5cccc(C)c5[nH]4)c3)c2)cc1.O=C(O)C(F)(F)F | 100 |
| O=C(Nc1ccc(-c2nc3ccccc3[nH]2)cc1)C1CCCN(C2CCC2)C1 (centres undefined) | 90 |
| COC(=O)CCCCCOc1cc(Cc2cnc(N)nc2N)cc(OC)c1OC | 90 |
| Cc1[nH]c(C)c(-c2ccc(-c3ccc(C(F)F)cc3)nc2)c(=O)c1Cl | 97 |
| Cc1noc(-c2ccc3c(c2)CCN(CCC2CCC(NC(=O)/C=C/c4cccc(Cl)c4)CC2)CC3)n1.Cl (centres undefined) | 86 |
| COc1ccc2nccc([C@@H](O)CN3CCC(NC(=O)c4ccc(-c5ccccc5)s4)CC3)c2c1 | 100 |
| c1ccc(OCCOc2ccc(Nc3ccnc4cc5ccccc5cc34)cc2)cc1 | 100 |
| O=C(NCCCCN1CCC(c2c[nH]c3ccc(-c4ccccc4)cc23)CC1)c1ccc(-c2ccccc2)cc1.O=C(O)C(=O)O | 97 |
| Cc1cc(-c2nc3cc(C(=N)N)ccc3[nH]2)c(C)cc1-c1nc2cc(C(=N)N)ccc2[nH]1.Cl | 96 |
| COc1ccc(CNCc2cccc(-c3ccc(-c4nc5cccc(C)c5[nH]4)cc3)c2)cc1.O=C(O)C(F)(F)F | 100 |
| COc1ccc(CNC2CCN(C)CC2)cc1-c1ccc(S(=O)(=O)NCc2ccccc2)c(F)c1.O=C(O)C(F)(F)F | 100 |
| N#Cc1ccc(-c2ccc(C(=O)NC3CCN(CCN4CCC(c5cn(CCOC6CCCCO6)c6ccccc56)CC4)CC3)cc2)cc1 (centres undefined) | 99 |
